In all, about 330,000 compounds went through this assay and about 2,800 (0.85%) were called active. The sample holds actives, similar compounds and a random draw of the others, so the mix is not that of the screen. A number with no mark means an inactive call.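 Rule for the calls: active = mean inhibition across replicates of 60% or more, whatever share of single replicates reaches that level; inconclusive = some that reach 60%, reason not given; inactive = mean inhibition across replicates below 60%.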
experiment: inhibitors of MITF-dependent TRPM1 promoter reporter, primary screen, cell-based, SK-MEL-5, single point, luciferase (AID 488899); settings: SK-MEL-5 TRPM1 promoter luciferase, 24 h; at 12.5 µM; hits give high values

For `CCCc1ccc(OCc2ccc(C(=O)N/N=C/c3cccc([N+](=O)[O-])c3)o2)c(OC)c1`, the inhibition was 69.2% (active).
With `O=C(NC(Nc1nc2ccc([N+](=O)[O-])cc2s1)(C(F)(F)F)C(F)(F)F)c1ccccc1` the inhibition was 70.9% (active).
For `CN(C)CCCN(C(=O)c1ccc(S(=O)(=O)N2CCCc3ccccc32)cc1)c1nc2ccc(F)cc2s1`, the inhibition was 70.8% (active).
In the case of `CN(C)CCCN(C(=O)c1ccc(S(=O)(=O)N2CCCCCC2)cc1)c1nc2ccc(Br)cc2s1`, the inhibition is reported as 92.8% (active).
With `O=C(Nc1nc2ccc([N+](=O)[O-])cc2s1)c1ccc(S(=O)(=O)N2CCCc3ccccc32)cc1` the inhibition was 75.6% (active).

First: O=C(N/N=C/c1cccc(OCc2ccccc2)c1)c1ccc(Br)o1
Second: N#Cc1cc([N+](=O)[O-])ccc1Oc1cccc(/C=N/NC(=O)c2ccc(Cl)cc2)c1
The inhibition of the first is lower: 4.51% for the first, 4.52% for the second.

Compared with `COc1ccc(C(=O)NC2CC(C)(C)NC(C)(C)C2)cc1OC`, `CC(=O)N(OCc1ccc(OC(C)C)c(Cl)c1)C(C)=O` is lower in inhibition: 1.95% for the first, -2.52% for the second.

Going from `CCOc1ncccc1C(=O)OCC(=O)c1c[nH]c2ccccc12` to `O=C(COC(=O)c1ccc([N+](=O)[O-])cc1Cl)NC(=O)c1ccccc1`, the inhibition falls from 1.75% to -3.45%.

Compared with `O=C(Nc1cc2c3c(c1)C1CCCC1CN3CC1CCCC21)c1ccc([N+](=O)[O-])cc1` (centres undefined), `N=C1C(c2nc3ccccc3s2)=C(O)CN1NC(=O)c1ccc([N+](=O)[O-])cc1` is higher in inhibition: 1.02% for the first, 14.1% for the second.

Compared with `COc1ccc(NC(=O)N2CCCC2C(=O)NCc2ccccc2Cl)cc1` (centres undefined), `CCN(CC)S(=O)(=O)c1cccc(NC(=O)c2ccc(S(=O)(=O)N3CCCC3)cc2)c1` is lower in inhibition: 11.5% for the first, 11% for the second.

Going from `C=CCNc1nnc(SCC(=O)N2CCCCC2)c2ccccc12` to `CCC(=O)Nc1nnc(S(=O)(=O)N2CCCc3ccccc32)s1`, the inhibition falls from 11.5% to 5.17%.

Compared with `CC(C)Cn1c(CCC(=O)O)ccc1-c1cccs1`, `CCc1ccc2nc(N(CCCN(C)C)C(=O)c3ccc4c(c3)OCCO4)sc2c1` is lower in inhibition: 7.94% for the first, -67.8% for the second.

Going from `COc1ccc2sc(N(CCCN(C)C)C(=O)c3ccc(S(=O)(=O)N(C)C4CCCCC4)cc3)nc2c1` to `CC1CCN(C(=O)c2cccc(S(=O)(=O)N3CCCc4ccccc43)c2)CC1`, the inhibition falls from 55.2% to 7.39%.

Compared with `Cc1ccc(NC(=O)c2cccc(S(=O)(=O)N3CCCc4ccccc43)c2)nc1`, `Cn1c(=O)n(C)c2cc(S(=O)(=O)N3CCCc4ccccc43)ccc21` is lower in inhibition: 23.9% for the first, 0.873% for the second.

With `OCC1(CO)CC2(C1)CC(CO)(CO)C2` the inhibition was -3.8%.

— PubChem BioAssay AID488899 (Broad Institute, 2010)
